# In PubChem BioAssay AID1376 (SRMLSC, 2008):
# Among all 220,000 compounds or so, about 530 (0.24%) were called active. The entries come from a sample that favours actives as a whole. Entries with a potency or affinity are not part of this list. Values without a mark were called inactive. Rule as the data show it: active = inhibition above about 13%; inconclusive = no clear call, values can overlap the other calls; inactive = below that.
# Biological target: Bifunctional protein GlmU (Mycobacterium tuberculosis (strain ATCC 25618 / H37Rv)) (UniProt P9WMN3)
# Test: inhibition of mycobacterial GlmU enzyme – biochemical, glucosamine-1-phosphate acetyltransferase (AID 1376);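 also: 0% = complete reaction with vehicle and 100% = reaction without substrate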
# Conditions: M. tuberculosis GlmU acetyltransferase enzyme assay; hits give high values;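 tested at 30 µM in the primary screen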
# Sequence of Bifunctional protein GlmU (Mycobacterium tuberculosis (strain ATCC 25618 / H37Rv)) (P9WMN3 whole entry, looked up): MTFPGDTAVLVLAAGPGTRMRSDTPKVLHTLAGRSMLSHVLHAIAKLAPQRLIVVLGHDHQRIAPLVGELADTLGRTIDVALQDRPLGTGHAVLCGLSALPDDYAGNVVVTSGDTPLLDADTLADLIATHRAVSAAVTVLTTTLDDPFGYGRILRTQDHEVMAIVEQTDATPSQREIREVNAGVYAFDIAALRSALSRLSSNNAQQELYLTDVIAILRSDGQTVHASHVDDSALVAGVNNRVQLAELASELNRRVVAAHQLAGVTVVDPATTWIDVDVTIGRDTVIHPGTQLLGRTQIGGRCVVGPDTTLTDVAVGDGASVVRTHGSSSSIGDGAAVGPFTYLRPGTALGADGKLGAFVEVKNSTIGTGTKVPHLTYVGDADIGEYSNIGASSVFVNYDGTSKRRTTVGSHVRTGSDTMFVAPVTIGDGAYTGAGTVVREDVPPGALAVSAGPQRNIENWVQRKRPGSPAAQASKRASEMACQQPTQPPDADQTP
row,Structure (SMILES),inhibition
1,Cc1noc(NS(=O)(=O)c2ccc(N/C=C\C(=O)c3ccncc3)cc2)c1C,3.38%
2,O=C1NN(c2ccccc2)C(=O)/C1=C\c1ccc(-c2cc([N+](=O)[O-])ccc2O)o1,9.4%
3,CCc1ccc(N(CC(=O)NCc2ccc(F)cc2)C(=O)c2csnn2)cc1,1.98%
4,CN(C)S(=O)(=O)c1cccc(NC(=O)/C=C/c2ccccc2[N+](=O)[O-])c1,6.53%
5,COc1ccc(Nc2ccc(Cl)cc2)c(C(=O)O)c1,11.1%
6,CSc1nnc([C@@H]2CCCN2C(=O)OC(C)(C)C)o1,6.66%
7,COc1cccc(/C=N\n2c(C)nnc2C)c1OC,8.8%
8,COc1ccc2cc3cc(C(=O)NCCCN4CCc5ccccc5C4)sc3nc2c1,-12.5%
9,Cc1ccc(-n2cccc2/C=C2/NC(=O)N(CC(=O)Nc3cccc(C)c3)C2=O)cc1,10.8%
10,Cc1ccc(C=C2C(=O)c3ccccc3C2=O)o1,2.45%
11,O=C1/C(=C/c2ccco2)SC(=S)N1C1CCS(=O)(=O)C1 (centres undefined),5.66%
12,CN(c1ccccc1)c1nc(N)c([N+](=O)[O-])c(NCc2ccccc2)n1,-0.66%
13,O=C(O)c1ccc(COc2ccccc2/C=C2/NC(=O)N(c3cccc(Cl)c3)C2=O)cc1,-4.52%
14,CC(C)(C)c1ccc(S(=O)(=O)Nc2ccc(Cc3ccncc3)cc2)cc1,0.43%
15,O=[N+]([O-])c1cc(/C=N\Nc2nc(-c3ccccc3)cs2)ccc1O,7.14%
16,Cc1cc(N2CCN(C(=O)c3ccco3)CC2)n2nc(C)c(-c3ccccc3)c2n1,3.95%
17,Cc1c(Br)c(O)c(Br)c2sc(=O)oc12,14.6% (active)
18,Cc1ccc(NC(=O)CN2C(=O)S/C(=C\c3ccc(-c4cccc(C(=O)O)c4C)o3)C2=O)cc1,3.05%
19,C=CCNC(=O)C1CC1(c1ccccc1)c1ccccc1 (centres undefined),4.25%
20,CCOC(=O)C1CCN(c2nc(C)cc(C)c2C#N)CC1,-1.41%
21,O=C(O)c1cccc(NN=C2c3ccccc3-c3ccccc32)c1,1.86%
22,Cc1nn(Cc2ccc([N+](=O)[O-])cc2)c(=O)n1N(C)c1ncc(C(F)(F)F)cc1Cl,13.8% (active)
23,CCc1ccc(NS(=O)(=O)c2ccc3[nH]cc(C(=O)N(C)Cc4ccco4)c(=O)c3c2)cc1,1.75%
24,CC1(C)CC(=O)C(/C=N/c2ccccn2)=C(O)C1,0.36%
25,CCOC(=O)c1[nH]c(=O)[nH]c1CN(Cc1ccco1)Cc1[nH]c(=O)[nH]c1C(=O)OCC,2.03%

row,Structure (SMILES),inhibition
1,Cc1ccccc1S(=O)(=O)NC1OC(=O)C(Cl)=C1Cl (centres undefined),9.45%
2,CCCOP(=O)(c1ccccc1)c1ccccc1,0.12%
3,Cc1ccc([N+](=O)[O-])cc1S(=O)(=O)Nc1ccccn1,12.5%
4,O=C(N/N=C/c1ccc([N+](=O)[O-])o1)c1cc2c(ccc3ccccc32)o1,-4.6%
5,COc1ccc(C2(C)NC(=O)N(CC(=O)NCCC3=CCCCC3)C2=O)cc1OC (centres undefined),-7.87%
6,O=[N+]([O-])c1ccc2nccn2c1,2.74%
7,CCOC(=O)CSc1nnc(-c2ccc3ncccc3c2)n1C,0.08%
8,Cc1ccc2c(c1C)NC(C(=O)O)C1CC=CC21 (centres undefined),13.2% (active)
9,CCOc1ccc(/C=N/Nc2nc(=O)[nH]nc2C)cc1OC,2.62%
10,Cc1c(NC(=O)c2ccc3c(c2)C(=O)N(Cc2ccco2)C3=O)cccc1C(=O)O,-0.73%
11,O=c1oc2cc(O)c(Cl)cc2c2ccccc12,2.71%
12,Oc1ccc(N=Nc2nccs2)c(O)c1,53.5% (active)
13,CCCSC1=N/C(=C\c2ccc([N+](=O)[O-])o2)C(=O)S1,21.6% (active)
14,CCOc1ncccc1C(=O)Nc1nnc(C2CC2)s1,8.29%
15,CCCCC(=O)c1c(O)c2ccccc2oc1=O,0.58%
16,Cc1ccc(-n2c(SCC(=O)NC3CCS(=O)(=O)C3)nc3ccccc3c2=O)cc1 (centres undefined),-6.07%
17,C=CC1CN2CCC1CC2c1[nH]c2ccccc2c1CCO (centres undefined),-1.33%
18,Cc1ccccc1NC(=O)C(C)n1c2ccccc2c2nc(=O)cc(C)n21 (centres undefined),-3.29%
19,C/C(Cl)=C/Cn1c(NCCCn2ccnc2)nc2c1c(=O)[nH]c(=O)n2C,-3.26%
20,CC(NCC(O)COCc1ccc(Cl)cc1)c1ccccc1 (centres undefined),-4.31%
21,O=C(O)c1ccc(N=Cc2c(O)n(Cc3ccc(F)cc3)c(=O)[nH]c2=O)cc1,-1%
22,CC(=O)NC(CCS(C)(=O)=O)C(=O)Nc1ccccc1 (centres undefined),2.39%
23,CCOC(=O)c1nc2ccccc2nc1C,3.05%
24,Cc1ccc2c(c1)sc1nc(=O)n(-c3cccc(Cl)c3)c(=O)n12,38.6% (active)
